PubChem BioAssay
This is one part of the list. Activity calls are given as the source filed them. Unless noted, no rule for the calls is given here.

Columns and labels:
[1] = Apaf-1 inhibitors, single-dose retest, confirmation, biochemical, fluorescence, DEVD-Rh110, 20 µM (AID 504614;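 active = mean inhibition of at least 40% at 20 µM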;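 also: plate controls were DMSO wells for no effect and DEVD-CHO caspase inhibitor control wells for full effect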); conditions: reconstituted apoptosome, caspase-3 DEVD-Rh110 fluorescence; at 20 µM; stronger effect = higher value
[2] = Rh110 fluorescence interference by putative Apaf-1 inhibitors, confirmation, artefact control for Apaf-1 inhibitor project, biochemical, 20 µM (AID 504615;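 active = signal rise of 40% or more at 20 µM, treated as a fluorescence artifact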); conditions: quenched caspase reaction, at 20 µM, stronger effect = higher value
[3] = fluorescence interference of Apaf-1 inhibitor hits, dose response, artefact control for Apaf-1 inhibitor project (AID 588538); conditions: fluorescence interference counterscreen, Apaf-1 assay format
[4] = inhibition of Brca1/Bard1 split-luciferase complementation, confirmation, counter-screen for Mdm2/MdmX interaction inhibitor project, luminescence, single concentration (AID 504668); conditions: Brca1/Bard1 bimolecular luciferase complementation counterscreen, at 8 µM, stronger effect = higher value
[5] = Peg3 promoter reporter inhibitors, retest, confirmation, cell-based, HeLa, luciferase reporter, single concentration (AID 602417;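 active = at 20 µM dose, 40% or more inhibition averaged across four replicates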); conditions: HeLa PEG-Prom luciferase reporter, luminescence, overnight; at 20 µM; stronger effect = higher value
PEG-3 [6] = molecular target: PEG-3 (UniProt Q6IN02); experiment: Peg3 promoter luciferase inhibitors, potency, dose response, cell-based, HeLa, CREF/GAPDH counter-screen panel (AID 624167); conditions: CREF/GAPDH counter-screens; HeLa PEG-Prom luciferase reporter, overnight, run 1, dose range 1, at 100 µM (top of the series) unless noted
PEG-3 [7] = molecular target: PEG-3 (UniProt Q6IN02); experiment: as above; conditions: CREF/GAPDH counter-screens; HeLa PEG-Prom luciferase reporter, overnight, run 2, dose range 1, at 100 µM (top of the series) unless noted
[8] = molecular target: COP9 signalosome complex subunit 5 (Homo sapiens) (UniProt Q92905); experiment: Csn5 deneddylation inhibitors, confirmation, biochemical, fluorescence polarization, single concentration, SCF-Nedd8OG substrate (AID 720654; in the data active = inhibition above about 50%;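 also: 0% = DMSO with enzyme and 100% = no enzyme wells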); conditions: Csn5 deneddylation of SCF-Nedd8OG, 90 min, at 16.6 µM, stronger effect = higher value
[9] = molecular target: 72 kDa type IV collagenase (Homo sapiens) (UniProt P08253); experiment: MMP-2 protease inhibition counter-screen, confirmation, counter-screen for CSN deneddylation inhibitor project, biochemical, fluorescence, single concentration (AID 720655;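 active = corrected plate-normalized z-score of 5 or more, or -5 or less, or inhibition of 15% or more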;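 also: plate controls were DMSO wells with enzyme for no effect and buffer wells lacking MMP-2 for full effect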); conditions: recombinant MMP-2, FRET substrate fluorescence, 60 min; at 16.6 µM
Prothrombin (Bos taurus) = Prothrombin (Bos taurus) (UniProt P00735); experiment: bovine thrombin inhibition counter-screen, confirmation, counter-screen for CSN deneddylation inhibitor project, biochemical, fluorescence polarization, single concentration (AID 720656;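 active = inhibition at or above a set limit, with a fluorescence interference ratio between 0.5 and a set maximum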); conditions: bovine thrombin cleavage of Ub4-pepOG, at 16.6 µM, stronger effect = higher value
[10] = HIF-2a reporter inhibitor retest, confirmation, luminescence, 786-0 RCC cells (AID 651580;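 active = mean inhibition across four replicates of at least 40 percent at the single tested concentration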); conditions: HIF-2a luciferase reporter luminescence, overnight, at 18.8 µM, stronger effect = higher value
[11] = HIF-1a luciferase reporter signal reduction – MiaPaCa-2 cells, single concentration, counter-screen for HIF-2a inhibitor project, confirmation (AID 651589;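 active = mean inhibition of the reporter signal across four replicates at the single tested dose of 50% or more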); conditions: MiaPaCa-2 HIF-1a luciferase reporter, desferoxamine, overnight; at 18.8 µM; stronger effect = higher value
[12] = molecular target: Tumor necrosis factor receptor superfamily member 10B (Homo sapiens) (UniProt O14763); experiment: caspase-8 TRAIL sensitization, hit retest, confirmation, cell-based, NB7+caspase-8, with/without TRAIL, luminescence panel (AID 651596; in the data active = activity above about 50%); conditions: NB7 neuroblastoma + caspase-8, TRAIL sensitization, luminescence viability, with TRAIL, mean of runs, at 10 µM, stronger effect = higher value
[13] = as above; conditions: NB7 neuroblastoma + caspase-8, without TRAIL, luminescence viability, without TRAIL, mean of runs, at 10 µM

PEG-3, sequence (Q6IN02 whole entry, looked up): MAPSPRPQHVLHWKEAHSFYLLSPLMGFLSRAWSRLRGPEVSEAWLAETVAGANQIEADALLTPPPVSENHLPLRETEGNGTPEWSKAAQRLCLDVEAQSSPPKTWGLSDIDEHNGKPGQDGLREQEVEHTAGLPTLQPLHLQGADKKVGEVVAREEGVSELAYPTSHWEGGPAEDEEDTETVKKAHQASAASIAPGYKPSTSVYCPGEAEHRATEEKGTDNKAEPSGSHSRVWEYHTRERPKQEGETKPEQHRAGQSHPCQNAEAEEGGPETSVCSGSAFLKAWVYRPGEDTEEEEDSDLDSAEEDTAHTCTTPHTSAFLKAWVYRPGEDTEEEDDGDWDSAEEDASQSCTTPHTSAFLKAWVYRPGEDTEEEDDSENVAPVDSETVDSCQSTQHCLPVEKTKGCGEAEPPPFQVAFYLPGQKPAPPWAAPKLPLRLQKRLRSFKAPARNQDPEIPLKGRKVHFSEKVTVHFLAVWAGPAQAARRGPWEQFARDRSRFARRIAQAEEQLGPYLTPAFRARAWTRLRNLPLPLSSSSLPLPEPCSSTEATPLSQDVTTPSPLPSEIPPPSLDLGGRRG
COP9 signalosome complex subunit 5 (Homo sapiens), sequence (Q92905 whole entry, looked up, one chain of several): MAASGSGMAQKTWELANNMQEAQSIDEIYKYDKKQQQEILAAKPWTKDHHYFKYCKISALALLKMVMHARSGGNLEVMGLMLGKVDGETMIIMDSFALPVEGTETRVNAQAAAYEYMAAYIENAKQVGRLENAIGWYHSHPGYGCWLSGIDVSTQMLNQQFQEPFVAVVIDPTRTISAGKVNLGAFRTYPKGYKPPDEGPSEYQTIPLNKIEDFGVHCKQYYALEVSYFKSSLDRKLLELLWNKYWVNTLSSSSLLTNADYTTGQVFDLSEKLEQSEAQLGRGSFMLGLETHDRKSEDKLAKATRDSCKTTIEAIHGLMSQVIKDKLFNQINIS
Prothrombin (Bos taurus), sequence (P00735 whole entry, looked up): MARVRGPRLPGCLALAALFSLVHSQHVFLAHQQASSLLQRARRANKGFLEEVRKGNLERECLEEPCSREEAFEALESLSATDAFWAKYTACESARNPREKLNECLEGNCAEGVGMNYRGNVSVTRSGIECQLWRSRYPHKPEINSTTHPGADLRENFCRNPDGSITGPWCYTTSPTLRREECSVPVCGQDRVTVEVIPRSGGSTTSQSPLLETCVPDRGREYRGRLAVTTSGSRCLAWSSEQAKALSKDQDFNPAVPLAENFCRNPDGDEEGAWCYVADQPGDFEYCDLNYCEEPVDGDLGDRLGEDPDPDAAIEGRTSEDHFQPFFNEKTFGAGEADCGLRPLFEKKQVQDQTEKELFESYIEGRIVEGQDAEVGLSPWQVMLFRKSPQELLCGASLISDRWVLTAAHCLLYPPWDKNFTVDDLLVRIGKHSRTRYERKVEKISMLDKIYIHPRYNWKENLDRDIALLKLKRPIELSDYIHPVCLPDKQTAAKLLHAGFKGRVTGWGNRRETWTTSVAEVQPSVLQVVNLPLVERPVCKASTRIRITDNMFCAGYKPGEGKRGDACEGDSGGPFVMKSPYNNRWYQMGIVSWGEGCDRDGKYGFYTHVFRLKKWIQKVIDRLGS
72 kDa type IV collagenase (Homo sapiens), sequence (P08253 whole entry, looked up): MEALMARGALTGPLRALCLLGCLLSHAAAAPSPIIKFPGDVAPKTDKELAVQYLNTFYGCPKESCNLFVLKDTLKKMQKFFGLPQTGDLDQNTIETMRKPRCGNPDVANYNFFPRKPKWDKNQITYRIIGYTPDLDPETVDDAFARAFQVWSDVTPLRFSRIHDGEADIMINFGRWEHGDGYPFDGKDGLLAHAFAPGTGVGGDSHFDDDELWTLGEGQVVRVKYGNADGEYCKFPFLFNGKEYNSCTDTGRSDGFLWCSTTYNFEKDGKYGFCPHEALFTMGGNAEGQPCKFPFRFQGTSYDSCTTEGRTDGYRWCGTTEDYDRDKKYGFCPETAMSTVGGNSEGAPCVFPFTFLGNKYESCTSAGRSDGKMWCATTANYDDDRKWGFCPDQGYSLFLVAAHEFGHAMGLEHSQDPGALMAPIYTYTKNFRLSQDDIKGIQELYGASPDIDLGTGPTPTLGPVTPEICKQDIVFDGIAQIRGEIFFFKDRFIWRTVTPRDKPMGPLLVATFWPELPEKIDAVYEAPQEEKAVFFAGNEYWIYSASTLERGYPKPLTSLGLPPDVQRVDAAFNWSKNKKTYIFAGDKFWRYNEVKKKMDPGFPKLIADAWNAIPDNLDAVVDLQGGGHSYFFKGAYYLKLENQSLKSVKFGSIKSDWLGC
Tumor necrosis factor receptor superfamily member 10B (Homo sapiens), sequence (O14763 whole entry, looked up): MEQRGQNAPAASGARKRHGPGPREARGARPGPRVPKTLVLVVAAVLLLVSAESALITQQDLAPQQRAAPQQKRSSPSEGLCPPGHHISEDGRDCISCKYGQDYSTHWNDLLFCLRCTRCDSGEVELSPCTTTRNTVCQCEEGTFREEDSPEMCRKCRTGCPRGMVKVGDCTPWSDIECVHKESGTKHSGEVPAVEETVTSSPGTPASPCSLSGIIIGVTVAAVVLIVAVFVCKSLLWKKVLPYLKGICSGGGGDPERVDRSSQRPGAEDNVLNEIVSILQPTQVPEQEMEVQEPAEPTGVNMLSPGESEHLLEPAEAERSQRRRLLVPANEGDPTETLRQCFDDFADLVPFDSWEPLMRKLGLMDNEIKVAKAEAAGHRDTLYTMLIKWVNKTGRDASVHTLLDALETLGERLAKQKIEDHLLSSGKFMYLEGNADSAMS

In the case of `C=CCC[C@H](Cc1ccc(F)cc1)C(=O)OC[C@@H](NC(=O)[C@@H](CC=C)CC(=O)N[C@H](CO)Cc1ccccc1)C(C)(C)C`, the inhibition [1] is reported as 14.6% (inactive) and the activation (fluorescence interference) [2] is reported as 3.46% (inactive).

With `c1ccc(CSc2nnc(-c3ccco3)c(-c3ccco3)n2)cc1` the inhibition [1] was 29.4% (inactive) and the activation (fluorescence interference) [2] was 6.26% (inactive).

For `CCC(=O)Nc1c(S(=O)(=O)c2ccccc2)c2nc3ccccc3nc2n1Cc1ccccc1`, the inhibition [1] was 16.3% (inactive) and the activation (fluorescence interference) [2] was -0.44% (inactive).

For `C#CCOCCOCCOCCNc1nc(N2CCN(C(=O)CCCCCCCCCCNC(=O)Cn3cc(CCCCCN)nn3)CC2)nc(N2CCN(C(=O)CCCCCCCCCCNC(=O)[C@H](CO)n3cc(CCCSC)nn3)CC2)n1`, the inhibition [1] was 60.8% (active), the activation (fluorescence interference) [2] was 4.21% (inactive) and the IC50 [3] was > 100 µM (inactive).

For `CCOC(=O)N1CCC(c2cc(=O)n(-c3ccccc3)[nH]2)CC1`, the inhibition [1] was 32.4% (inactive) and the activation (fluorescence interference) [2] was 8.7% (inactive).

With `COc1ccc(S(=O)(=O)/N=C2\C=C(NS(=O)(=O)c3ccccc3)C(=O)c3ccccc32)cc1` the inhibition [1] was 52.3% (active), the activation (fluorescence interference) [2] was -7.09% (inactive) and the IC50 [3] was > 100 µM (inactive).

For `CC(C)c1ccccc1OCC(O)CN(CC(O)COc1cccc2ccccc12)C(C)C` (stereo not given), the inhibition [1] was 16.9% (inactive) and the activation (fluorescence interference) [2] was 14.2% (inactive).

In the case of `O=C(/C=C/c1ccc(OCc2c(F)cccc2Cl)cc1)N1CCOCC1`, the inhibition [4] is reported as 27.7% (active).

In the case of `C/C(=N\NC(=O)c1cc2ccccc2cc1O)c1ccccn1`, the inhibition [4] is reported as 24.3% (active).

With `O=C(CCCN1C(=O)/C(=C\c2cccs2)SC1=S)Nc1ccc(O)cc1` the inhibition [4] was 31.8% (active).

With `CCn1c(SCc2c(Cl)cccc2Cl)nc2nc3c(cc2c1=O)CCCC3` the inhibition [4] was 35.8% (active).

In the case of `O=C(CCS(=O)(=O)c1ccc(F)cc1)Nc1nc(-c2ccncc2)cs1`, the inhibition [4] is reported as 34.2% (active).

With `COc1ccc(C)cc1Nc1n[n+](-c2ccccc2)c(-c2c(OC)ccc3ccccc23)s1` the inhibition [4] was 29% (active).

In the case of `O=C(N/N=C/c1cc(Br)cc(Br)c1O)c1cccc(S(=O)(=O)N2CCOCC2)c1`, the inhibition [4] is reported as 29.6% (active).

In the case of `CCn1cc(CN2CCC(C(=O)Nc3cccc(-c4cccc(Cl)c4)c3)CC2)c(C)n1`, the inhibition [1] is reported as 12.8% (inactive), the activation (fluorescence interference) [2] is reported as 5.12% (inactive) and the inhibition [5] is reported as 95.8% (active). The inhibition (PEG-3 [6]) was 98.4% and the inhibition (PEG-3 [7]) was 101%.

With `COc1ccc(N2C(=O)N3[C@H](c4cccc(C)c4)[C@@H]4C(=O)N(Cc5ccccc5)C(=O)[C@@H]4[C@]3(Cc3ccccc3)C2=O)cc1` the inhibition [4] was 35.6% (active).

In the case of `C#CCn1c(=NC(=O)c2ccc(S(=O)(=O)N3CCc4ccccc4C3)cc2)sc2cc(S(N)(=O)=O)ccc21`, the inhibition [4] is reported as 23% (active).

In the case of `COC(=O)c1ccc(Sc2nnnn2-c2ccccc2)c([N+](=O)[O-])c1`, the inhibition [4] is reported as 23% (active).

For `COc1ccc(NC(=O)c2cc3c(CO)cnc(C)c3oc2=Nc2cccc(F)c2)c(OC)c1`, the inhibition [4] was 27.9% (active).

For `Cc1ccc(O)c(CNCCNCc2cc(C)ccc2O)c1`, the inhibition [4] was 32.6% (active).

For `Cc1csc2nc(O)c(C(=O)NC3CCCCC3)c(=O)n12`, the inhibition [4] was 35% (active).

For `COc1ccc([C@@H]2[C@@H]3C(=O)N(C(C)(C)C)C(=O)[C@@H]3[C@]3(Cc4ccccc4)C(=O)N(c4ccc(Br)cc4)C(=O)N23)cc1`, the inhibition [4] was 35.6% (active).

For `CC(C)Cn1c(N)c(C(=O)NCc2cccs2)c2nc3ccccc3nc21`, the inhibition [1] was 38.4% (inactive), the activation (fluorescence interference) [2] was 5.03% (inactive) and the inhibition [8] was 99.2% (active). For the same compound, the inhibition [9] was 1.55% (inactive) and the inhibition (Prothrombin (Bos taurus)) was -0.76% (inactive).

In the case of `COCCNC(=O)Nc1ccc2nc(-c3ccco3)c(-c3ccco3)nc2c1`, the inhibition [1] is reported as 40.9% (active), the activation (fluorescence interference) [2] is reported as -1.4% (inactive) and the IC50 [3] is reported as > 100 µM (inactive). The inhibition [10] was -38.7% (inactive) and the inhibition [11] was 8.69% (inactive).

With `Oc1ccc(CNc2ccccc2F)c2cccnc12` the inhibition [4] was 30.8% (active).

In the case of `CCOC(=O)c1c(-c2ccccc2)oc2ccc(OCC(O)CNCCN(C)C)cc12` (stereo not given), the inhibition [4] is reported as 35.1% (active).

For `C/C(=N\NC(=O)c1nnn(-c2nonc2N)c1CN1CCc2ccccc21)c1ccccc1O`, the inhibition [4] was 31.1% (active).

In the case of `Cn1cc(C(=O)N/N=C/c2c(O)ccc3ccccc23)ccc1=O`, the inhibition [4] is reported as 27% (active).

For `O=C(CCl)Nc1cn(-c2ccccc2)nc1-c1ccc(F)cc1`, the inhibition [4] was 32.9% (active).

For `CC#CC[N+](C)(C)CCCCCCCCCCCC`, the inhibition [4] was 29.6% (active).

With `CN1CCN(CCCNC(=O)c2ccc(/C=C3\Oc4ccccc4N(Cc4ccc(Cl)cc4)C3=O)cc2)CC1` the inhibition [1] was 39.1% (inactive), the activation (fluorescence interference) [2] was 6.39% (inactive) and the inhibition [10] was -0.07% (inactive). The inhibition [11] was 106% (active), the inhibition [8] was -18.2% (inactive) and the inhibition [9] was 11.2% (inactive). The inhibition (Prothrombin (Bos taurus)) was -9.75% (inactive), the activity [12] was 41.5% and the activity [13] was 75%.
